GluA2 TARP mod = modulators of GluA2-stargazin AMPA receptor complexes, primary screen, cell-based, membrane potential dye. Voltage-dependent calcium channel gamma-2 subunit (Mus musculus) + Glutamate receptor 2 …. 3.5% of 40,000 active. calls only at 30 µM. HEK293 GluA2+stargazin, membrane potential dye (FDSS), glutamate EC50; hits were called plate by plate, in both directions;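 active means any of four per-well response measures lying three or more SD from its plate-wide compound average, in either direction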
GIRK2 act = activators of NPY4-receptor-primed GIRK2 channels, summary, cell-based, HEK293, thallium flux; G protein-activated inward rectifier potassium channel 2 (Homo sapiens), P48051; HEK293 GIRK2/NPY4 cells, thallium flux fluorescence; activation (% efficacy), % for hits at 37.5 µM; 34,000 tested, under 10 active;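 active means primary screen hit, no activity in plain HEK293 cells, and in GIRK2-only cells above 5% efficacy rising with concentration; inactive means the rest, including fluorescent compounds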;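 further: efficacy is normalized control-subtracted fluorescence 15 s after thallium addition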
Target sequence (P48051 whole entry, looked up): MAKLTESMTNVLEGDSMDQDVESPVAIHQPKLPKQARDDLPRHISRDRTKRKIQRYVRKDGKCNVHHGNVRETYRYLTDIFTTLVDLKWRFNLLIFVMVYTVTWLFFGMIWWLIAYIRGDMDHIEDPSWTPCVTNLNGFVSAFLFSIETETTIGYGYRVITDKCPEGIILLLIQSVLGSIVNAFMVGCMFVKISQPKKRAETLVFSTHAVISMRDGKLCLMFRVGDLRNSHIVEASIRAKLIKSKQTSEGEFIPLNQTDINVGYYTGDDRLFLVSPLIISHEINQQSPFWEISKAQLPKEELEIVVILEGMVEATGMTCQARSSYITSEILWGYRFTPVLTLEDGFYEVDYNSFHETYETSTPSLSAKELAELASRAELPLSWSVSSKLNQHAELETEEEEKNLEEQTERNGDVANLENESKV
* hit, by the source's call; i = inactive; nt = no result shown; + = active, no number. The sample as a whole holds a higher share of hits than the screen did.

SMILES	GluA2 TARP mod	GIRK2 act
COc1ccc(Cl)cc1NC(=O)c1cc(S(=O)(=O)N2CCN(c3ccccc3F)CC2)ccc1F	i	nt
COc1cccc(-n2nnc3c(N4CCN(C(=O)COc5ccc(Cl)cc5)CC4)ncnc32)c1	i	nt
O=C(COc1ncccn1)N1CCN(c2ncccn2)CC1	i	i
COc1ccc2nc(-c3cccc(NC(=O)c4c(F)cccc4F)c3)cn2n1	i	i
Cc1noc(C)c1S(=O)(=O)N1CCN(CCn2cccn2)CC1	i	i
O=C(CCCS(=O)(=O)c1ccccc1)Nc1ccc([N+](=O)[O-])cc1	i	i
COc1ccc(-c2noc(C3CCN(S(=O)(=O)c4ccc(Cl)cc4)CC3)n2)cc1	i	i
CC(C)S(=O)(=O)c1cccc(C(=O)Nc2sc3c(c2C(N)=O)CCCC3)c1	i	i
Cc1nc2ccc(NC(=O)c3ccc(S(=O)(=O)C(C)C)cc3)cc2s1	+	nt
CCc1ccc(NCc2cc3cc4c(cc3n(CC(=O)Nc3cc(C)ccc3C)c2=O)OCCO4)cc1	i	i
CCOC(=O)N1CCc2nc(NC(=O)c3ccc([N+](=O)[O-])s3)sc2C1	+	nt
CCc1cccc(C)c1NC(=O)Cn1nc(-c2ccco2)c2sc(N3CCOCC3)nc2c1=O	i	i
O=C(Nc1ccc(F)c(C(F)(F)F)c1)C1CCN(C(=O)NC2CC2)CC1	+	i
O=C(Cc1ccc(NS(=O)(=O)C2CCCCC2)cc1)NCc1cccs1	i	i
O=C(NCc1ccc2c(c1)OCO2)C(=O)NCC1CCN(C(=O)c2ccncc2)CC1	+	i
COc1ccc(NC(=O)Cn2c(=O)n(C(C)C)c(=O)c3nscc32)cc1OC	i	i
Cc1ccc(C)c(Cn2c(=O)c3c(nc4n(CCCN(C)C)c(C)c(C)n34)n(C)c2=O)c1	i	i
COc1cc([N+](=O)[O-])cc2sc(NC(=O)c3ccno3)nc12	+	i
CCOc1cc(/C=C/c2ccc3cccc(O)c3n2)ccc1OC	+	nt
O=C(Nc1c(Cl)cccc1Cl)C1CCCCC1	+	nt
Cc1ccccc1-c1ccc(N2CCC(C(=O)NCc3cccnc3)CC2)nn1	i	i
CCc1ccc(S(=O)(=O)NCC2CCN(C3CCCC3)CC2)cc1	i	nt
COc1ccc2nc(-c3ccc(C)c(NS(=O)(=O)c4ccc(C)c(C)c4)c3)cn2n1	nt	i
COc1ccccc1CNC(=O)C(=O)NCCC1CCCCN1S(=O)(=O)c1ccc(F)cc1 (stereo not given)	i	nt
COC(=O)COc1ccc2c(c1)O/C(=C\c1cccs1)C2=O	+	nt
SMILES	GluA2 TARP mod	GIRK2 act
O=S(=O)(c1cc(F)ccc1F)N1CCC(Cn2ccnc2-c2ccccc2)CC1	+	i
O=C(COc1ccccc1)NCCOc1ccc2nnc(-c3cccc(F)c3)n2n1	i	nt
COC(=O)c1sccc1NC(=O)Cn1c(C)cc(C)c(-c2nc(-c3ccc(C)cc3)no2)c1=O	i	nt
COc1ccccc1CCNC(=O)Cn1nc(C(=O)N2CCOCC2)cc1C	i	i
O=C(Nc1ccc(F)c(C(F)(F)F)c1)C1CN(C(=O)c2cccs2)C1	i	i
O=C(Nc1ccc(Cl)cc1Cl)c1ccc(N2CCCCS2(=O)=O)cc1	i	i
Cc1ccc(/C=C/S(=O)(=O)N2CC(c3nc(C)no3)C2)cc1	i	i
O=C(Nc1cc(-c2ccccc2)nn1CCO)c1cccc(Cl)c1	+	i
CCc1ccccc1-n1c(C)cn2c3c(=O)n(CC(N)=O)c(=O)n(C)c3nc12	i	nt
CN(C)CCNC(=O)Cc1cc(-c2ccc(F)cc2F)on1	nt	i
COc1ccc(Br)cc1S(=O)(=O)Nc1cc(Cl)ccc1O	+	i
CC(C)S(=O)(=O)c1ccc(C(=O)Nc2cccc([N+](=O)[O-])c2)cc1	i	i
CCOC(=O)N1CCN(C(=O)CN2CCC(COCc3ccccc3)CC2)CC1	i	i
O=C(C1CC1)N1CCc2ccc(NS(=O)(=O)c3ccc4c(c3)CCCC4)cc21	+	i
COc1ccc2nc(-c3cccc(NS(=O)(=O)c4ccc(C)s4)c3)cn2n1	nt	i
CCOc1ccc2ccccc2c1C(=O)NCC(O)c1ccc(C(F)(F)F)cc1 (stereo not given)	nt	i
O=C(Nc1ccc(N2CCCCS2(=O)=O)cc1)C(=O)NC1CCCCCC1	i	nt
O=C(NCCc1ccccc1)C(=O)NCC1(O)CCOCC1	nt	i
Cc1ccccc1OCC(=O)N1CCN(c2ncnc3c2nnn3-c2ccc(F)cc2)CC1	i	nt
Cn1c(=O)c2c(nc(N3CCOCC3)n2CCCc2ccccc2)n(C)c1=O	i	nt
CN(C)C(CNC(=O)C(=O)NCc1ccccc1Cl)c1cccn1C (stereo not given)	i	i
CN(C)C(CNC(=O)C1CCCCC1)c1cccs1 (stereo not given)	i	i
CN(C)C(=O)CSc1ncnc2sc(-c3ccccc3)cc12	+	i
O=c1[nH]c2ccccc2c(=O)n1CCS	i	i
CC(C)NC(=O)CSc1nnnn1-c1ccc(C(C)C)cc1	i	i
SMILES	GluA2 TARP mod	GIRK2 act
COc1ccc(-c2ccc(C#N)c(SCc3ccc(C#N)cc3)n2)cc1	i	i
O=C(c1ccc(Cl)cc1)N1CCN(Cc2nnnn2-c2ccc(F)c(F)c2)CC1	i	i
Cc1cc(C)n(-c2cc(N3CCCC(C(=O)NCc4ccco4)C3)ncn2)n1 (stereo not given)	+	i
O=c1c2sccc2nc(SCc2nc(-c3ccc4c(c3)OCO4)no2)n1Cc1ccccc1	i	i
CN(c1ccsc1C(=O)Nc1cccc(Cl)c1)S(=O)(=O)c1ccccc1	i	i
C=CCN1CC(c2nc3ccccc3n2Cc2cc(C)ccc2C)CC1=O (stereo not given)	+	nt
O=C(CCn1c(=O)sc2ccccc21)NCCCN1CCOCC1	i	i
CS(=O)(=O)c1cccc(S(=O)(=O)N2CCC(Cc3ccccc3)CC2)c1	i	nt
CCN1CCN(c2nc3c(c(=O)n(C)c(=O)n3C)n2CCCOc2ccccc2)CC1	+	nt
CCOc1ccc(-n2nnnc2SC(C)C(=O)Nc2ccccc2F)cc1 (stereo not given)	+	nt
O=C(Nc1ccc2cn[nH]c2c1)c1ccc2nc[nH]c2c1	i	i
CCOc1ccc(NC(=O)C23CC4CCC(CC(C4)C2)C3)cc1	+	nt
O=S(=O)(c1cccs1)N1CCN(c2ccc(N3CCCC3)nn2)CC1	+	i
Cc1nnc2ccc(N3CCN(C(=O)NCc4ccccc4)CC3)nn12	i	i
O=C(NCC1CCN(Cc2ccccc2)CC1)C(=O)Nc1ccc2c(c1)OCO2	+	i
